Experimental data from PubChem BioAssay.
Where “and” joins values, the source holds several entries; their conditions need not be identical. Equal entries are not always repeated. Calls of active or inactive are those of the source.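 How the source made its calls, unless noted: active means inhibition at or above 50% relative to wild type and mutant plate controls; inactive means inhibition below 50%.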

Experiments:
[1] = inhibitors of TNFa-induced NFkB p65 translocation, primary screen, imaging, HUVEC, MLSMR starter and 10KST1 sets (AID 438;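 active means inhibition above 20% together with a positive visual image hit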;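 further: compound added about 3h40 before a 20 min TNFalpha stimulation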;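 on inhibition: signal is the nuclear over cytoplasmic p65 intensity ratio per well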); settings: HUVEC TNFa-induced p65 nuclear translocation; cell count: measured here: nuclei count (cytotoxicity indicator), at 2.08 µM; inhibition: at 2 µM, stronger effect = higher value, 0% TNFa-plus-vehicle, 100% no-TNFa wells
[2] = inhibitors of mutant huntingtin aggregation, primary screen, imaging, exon1htt(103Q)mCFP cells, high-content imaging (AID 483;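 active means visual image review flags a hit and inhibition of aggregation exceeds 20%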;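 further: compound exposure lasted 3 days before fixation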;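 on nuclei count: percent of the per-plate median nuclei count of sample wells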); settings: exon1htt(103Q)mCFP cell line, aggregate imaging, at 2 µM; inhibition of aggregation: stronger effect = higher value; nuclei count: measured here: cell count, toxicity
[3] = inhibitors of E-selectin induction by TNFa, primary screen, imaging, HUVEC, immunofluorescence, MLSMR starter and 10KST1 sets (AID 487;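 active means visually confirmed hit in the image check and inhibition above 20%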;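 on inhibition: signal is fraction of cell area covered by stained E-selectin grains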;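 on nuclei count: 100% = median nuclei count of all wells on the same plate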); settings: HUVEC TNFalpha-induced E-selectin immunofluorescence imaging, at 2 µM; inhibition: stronger effect = higher value; nuclei count: measured here: cell number, toxicity
[4] = DUSP6 inhibitors restoring Erk phosphorylation by chemical complementation, primary imaging in DUSP6-transfected HeLa (AID 609;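 active means compounds giving at least 50% inhibition in the cell-based MKP-3 phosphatase rescue imaging test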;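 on inhibition: phospho-Erk level distribution per well compared with pooled transfected vehicle control wells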); settings: HeLa MKP-3 transfected, phospho-Erk imaging KS statistic, at 10 µM, cells stimulated with TPA for 15 min
[5] = molecular target: Dual specificity protein phosphatase 6 (Homo sapiens) (UniProt Q16828); assay: as above; settings: HeLa MKP-3 transfected, phospho-Erk imaging KS statistic; at 10 µM; stronger effect = higher value; cells stimulated with TPA for 15 min
[6] = molecular target: Voltage-gated potassium channel subunit beta-2 (Rattus norvegicus) (UniProt P62483); assay: KvBeta enzyme negative modulators, primary screen, biochemical, NADPH fluorescence (AID 622;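 active means fluorescence slope higher than the sample average by over 3 SD, cut at about -0.22 in these data, passing the limit was not always enough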;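 further: slope of raw intensity against log time taken from 70 to 1610 s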); settings: recombinant KvBeta, 4-cyanobenzaldehyde reduction, at 10 µM, stronger effect = higher value
[7] = molecular target: Voltage-gated potassium channel subunit beta-2 (Rattus norvegicus) (UniProt P62483); assay: KvBeta positive modulators, primary screen, biochemical, NADPH fluorescence (AID 623;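 active means NADPH fluorescence slope more negative than the mean of all samples by about 3 SD, 99.7% confidence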;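 further: fluorescence intensity change per second fitted from 20 to 320 s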); settings: Recombinant KvBeta, NADPH fluorescence decrease slope, 10 min; at 10 µM; stronger effect = lower value
[8] = molecular target: Alpha-2C adrenergic receptor (Homo sapiens) (UniProt P18825); assay: modulators of alpha2C/GIRK thallium flux, primary screen, cell-based, HEK293 alpha2C/GIRK1/2 (AID 624;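 active means fluorescence slope after compound addition differing from the mean of all screened samples at 99.7% confidence, in either direction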;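 further: slope of fluorescence ratio to pre-addition baseline per second over 15 to 24 s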); settings: thallium flux BTC fluorescence, at 10 µM, actives lie on both sides
[9] = inhibitors of larval lipid processing in zebrafish, primary screen, whole organism, PED6 fluorescence, gall bladder and intestine (AID 686;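 active means a full or partial loss of lipid-probe fluorescence in the fish gall bladder, intestine or both, judged by eye; inactive means no fluorescence loss, or compound toxic to the fish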;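 further: larvae 5 to 7 days old with five fish per well; signal comes from phospholipase A2 cleavage of quenched PED6 carried via bile; overnight exposure to compound and PED6 before scoring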); settings: Zebrafish larvae PED6 lipid processing, fluorescence scoring; screened at 20 µM (by protocol)
[10] = inhibitors of Chlamydomonas gravitaxis, primary screen, whole organism, Chlamydomonas reinhardtii, WT vs cilia-less mutant, absorbance, 96-well (AID 463189); settings: OD600 absorbance, 2 days, at 10 µM, stronger effect = higher value;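 further: 0% = wild type cc124 cells in DMSO and 100% = ciliumless bld1 mutant cells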
[11] = inhibitors of Sendai virus-induced IRF3 signaling, primary screen, TLR/RLR signaling modifier project, cell-based, Sendai virus stimulus, luciferase, 10K MLSCN set (AID 602276;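 active means inhibition at or above 50% at 10 µM; inactive means inhibition below 50%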;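 further: firefly luciferase from ISG56 promoter only with Renilla not read in this screen; 0% = Sendai virus plus DMSO and 100% = medium plus DMSO without virus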); settings: HEK293 RL24 IRF3 luciferase reporter, at 10 µM, stronger effect = higher value
[12] = inhibitors of poly I:C-induced TLR3 signaling, primary screen, cell-based, poly I:C stimulus, luciferase, 10K MLSCN set (AID 602277;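 active means inhibition of the reporter signal at or above 50%; inactive means inhibition below 50%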); settings: HEK293-TLR3 RL24 IRF3 luciferase reporter, at 10 µM, stronger effect = higher value
[13] = measured here: cell density z-score
[14] = measured here: nuclear c-Myc green intensity z-score
[15] = measured here: nuclear pErk red intensity z-score, stronger effect = higher value

Sequence of Dual specificity protein phosphatase 6 (Homo sapiens) (Q16828 whole entry, looked up): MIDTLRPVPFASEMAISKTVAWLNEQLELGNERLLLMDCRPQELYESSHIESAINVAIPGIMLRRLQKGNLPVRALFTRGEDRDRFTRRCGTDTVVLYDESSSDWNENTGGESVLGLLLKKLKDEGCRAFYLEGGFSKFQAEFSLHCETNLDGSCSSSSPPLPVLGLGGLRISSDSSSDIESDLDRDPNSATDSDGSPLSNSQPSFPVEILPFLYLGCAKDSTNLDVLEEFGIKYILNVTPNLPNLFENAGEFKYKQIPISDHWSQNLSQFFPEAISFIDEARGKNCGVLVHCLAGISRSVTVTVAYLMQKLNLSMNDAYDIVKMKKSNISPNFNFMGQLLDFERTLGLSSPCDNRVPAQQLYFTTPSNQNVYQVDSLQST
Sequence of Alpha-2C adrenergic receptor (Homo sapiens) (P18825 whole entry, looked up): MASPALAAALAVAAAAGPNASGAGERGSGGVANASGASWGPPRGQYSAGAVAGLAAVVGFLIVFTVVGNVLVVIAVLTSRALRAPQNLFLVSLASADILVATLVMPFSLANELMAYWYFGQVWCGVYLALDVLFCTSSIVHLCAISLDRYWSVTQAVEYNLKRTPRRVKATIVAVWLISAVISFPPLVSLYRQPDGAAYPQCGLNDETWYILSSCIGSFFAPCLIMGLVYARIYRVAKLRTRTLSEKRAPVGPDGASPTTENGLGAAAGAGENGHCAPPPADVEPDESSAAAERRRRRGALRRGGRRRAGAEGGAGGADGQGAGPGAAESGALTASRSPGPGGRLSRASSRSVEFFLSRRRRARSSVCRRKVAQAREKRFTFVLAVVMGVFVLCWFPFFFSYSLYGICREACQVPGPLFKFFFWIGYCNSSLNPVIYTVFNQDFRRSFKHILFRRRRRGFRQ
Sequence of Voltage-gated potassium channel subunit beta-2 (Rattus norvegicus) (P62483 whole entry, looked up): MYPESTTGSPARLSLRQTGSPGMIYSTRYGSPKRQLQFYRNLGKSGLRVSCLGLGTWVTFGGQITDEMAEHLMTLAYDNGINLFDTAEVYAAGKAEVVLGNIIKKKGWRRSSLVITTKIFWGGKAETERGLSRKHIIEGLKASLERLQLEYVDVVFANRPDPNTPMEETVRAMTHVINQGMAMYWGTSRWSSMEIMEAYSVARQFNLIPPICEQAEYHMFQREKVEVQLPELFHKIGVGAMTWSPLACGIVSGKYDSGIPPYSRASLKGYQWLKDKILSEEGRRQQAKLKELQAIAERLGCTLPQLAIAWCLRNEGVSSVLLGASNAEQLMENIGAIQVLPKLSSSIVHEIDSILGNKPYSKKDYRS

| SMILES | cell count [1] | inhibition [1] | inhibition of aggregation [2] | nuclei count [2] | inhibition [3] | nuclei count [3] | z-score [4, 13] | z-score [4, 14] | z-score [4, 15] | inhibition [5] | fluorescence slope [6] | NADPH fluorescence slope [7] | slope [8] | outcome [9] | inhibition [10] | inhibition [11] | inhibition [12] |
| --- | --- | --- | --- | --- | --- | --- | --- | --- | --- | --- | --- | --- | --- | --- | --- | --- | --- |
| CC(=O)O[C@]1(C(C)=O)CC[C@H]2[C@@H]3C[C@H](C)C4=CC(=O)CC[C@]4(C)[C@H]3CC[C@@]21C | 605 | 2.3% (inactive) | 0.3% (inactive) | 94.8% | -47.8% (inactive) | 119% | 1.33 | -0.458 | 0.835 | 12.4% (inactive) | -0.521 (inactive) | -6e-06 (inactive) | 0.00379 (inactive) | inactive | -2.6% (inactive) | 8.39% (inactive) | 46.7% (inactive) |
| CCOC(=O)CCC(=O)O[C@H]1[C@H](O[C@@H]2[C@@H](C)[C@H](O[C@H]3C[C@@](C)(OC)[C@@H](O)[C@H](C)O3)[C@@H](C)C(=O)O[C@H](CC)[C@@](C)(O)[C@H](O)[C@@H](C)C(=O)[C@H](C)C[C@@]2(C)O)O[C@H](C)C[C@@H]1N(C)C | 569 | -5.3% (inactive) | 0.8% (inactive) | 105% | -62.2% (inactive) | 115% | -0.734 | -0.933 | 0.00972 | -4.44% (inactive) | -0.495 (inactive) | -5.4e-05 (inactive) | 0.0056 (inactive) | inactive | 64.6% (active) | 20.3% (inactive) | 31.3% (inactive) |
| C=CCn1c(SCC#N)nc2c(c1=O)C(C)(C)Cc1ccccc1-2 | 648 | -0.1% (inactive) | 11.6% (inactive) | 107% | -30.9% (inactive) | 136% | 1.4 | 0.411 | -0.925 | 34.8% (inactive) | -0.315 (inactive) | -5.8e-06 (inactive) | 0.00525 (inactive) | inactive | 104% (active) | -4.84% (inactive) | 6.72% (inactive) |
| CCNC(=O)N(C)c1nncnc1C(=O)NC | 435 | -12.6% (inactive) | 6.9% (inactive) | 105% | -11.1% (inactive) | 105% | 0.426 | 0.386 | 0.174 | 2.92% (inactive) | -0.505 (inactive) | -4.4e-05 (inactive) | 0.00736 (inactive) | inactive | 35.2% (inactive) | 18.1% (inactive) | 22.2% (inactive) |
| COCCCC/C(=N\OCCN)c1ccc(C(F)(F)F)cc1 | 514 | -7.2% (inactive) | -27.7% (inactive) | 100% | -121% (inactive) | 121% | 1.11 | -1.18 | 0.0602 | 9.37% (inactive) | -0.468 (inactive) | -6.2e-05 (inactive) | 0.00513 (inactive) | inactive | -1.98% (inactive) and -5.54% (inactive) | 5.66% (inactive) | 36.1% (inactive) |
| CCOC(=O)c1c(C)n(C)c2ccc(O)c(S(=O)(=O)c3ccccc3)c12 | 278 | -3.6% (inactive) | -0.2% (inactive) | 103% | -19.6% (inactive) | 109% | -0.746 | 0.777 | 1.13 | -8.76% (inactive) | -0.458 (inactive) | -0.000154 (inactive) | 0.00656 (inactive) | inactive | -15.5% (inactive) | 21.8% (inactive) | 27% (inactive) |
| Nc1nnc(-c2cccc(Cl)c2Cl)c(N)n1 | 697 | -8.4% (inactive) | 2.2% (inactive) | 112% | -39.9% (inactive) | 139% | -0.0756 | -0.0257 | 1.16 | 1.48% (inactive) | -0.527 (inactive) | -7.1e-06 (inactive) | 0.00578 (inactive) | inactive | -6.28% (inactive) and 7.36% (inactive) | -2.35% (inactive) | 13.8% (inactive) |
| Cc1c(OCC(F)(F)F)ccnc1CS(=O)c1nc2ccccc2[nH]1 (stereo not given) | 654 | 0.3% (inactive) | 8.2% (inactive) | 77.3% | -74.2% (inactive) | 98.2% | 1.3 | -0.826 | -0.353 | 14.6% (inactive) | -0.466 (inactive) | -3.7e-05 (inactive) | 0.00411 (inactive) | inactive | -14.9% (inactive) and -4.97% (inactive) | -45.4% (inactive) | -64.9% (inactive) |
| CC(C)(S)[C@@H](N)C(=O)O | 657 | -4.4% (inactive) | -5.6% (inactive) | 105% | -120% (inactive) | 138% | 1.21 | -0.53 | -0.44 | 3.45% (inactive) | -0.482 (inactive) | -4.6e-05 (inactive) | 0.00423 (inactive) | inactive | -3.9% (inactive) | 22.7% (inactive) | 43.2% (inactive) |
| Cn1c(=O)c2c3c(sc2n2c(SCC(=O)c4ccc(Cl)cc4)nnc12)COC(C)(C)C3 | 673 | -9.1% (inactive) | -12.3% (inactive) | 105% | 2.7% (inactive) | 143% | -0.121 | 0.129 | -1.03 | -3.98% (inactive) | -0.53 (inactive) | -1.3e-05 (inactive) | 0.00419 (inactive) | inactive | 0.223% (inactive) | 6.06% (inactive) | 10.6% (inactive) |
| CCC(c1c(C)n(C)n(-c2ccccc2)c1=O)c1c(C)n(C)n(-c2ccccc2)c1=O | 550 | -4.3% (inactive) | 27.5% (inactive) | 89.2% | -51.3% (inactive) | 125% | -0.849 | -0.188 | -0.348 | 3.66% (inactive) | -0.488 (inactive) | -0.000154 (inactive) | 0.00494 (inactive) | inactive | 5% (inactive) | 17.6% (inactive) | 17.1% (inactive) |
| CC(C)NCC(O)COc1ccc(CCOCC2CC2)cc1 (stereo not given) | 564 | -5.6% (inactive) | 10.6% (inactive) | 102% | -146% (inactive) | 119% | -0.149 | 0.261 | 0.0924 | 1.48% (inactive) | -0.454 (inactive) | -2.4e-05 (inactive) | 0.0053 (inactive) | inactive | 7.04% (inactive) and 48.4% (inactive) | 12.5% (inactive) | 37.3% (inactive) |
| O=C(O)c1cc2cc(F)ccc2[nH]1 | 552 | -0.9% (inactive) | -5.1% (inactive) | 95.6% | -14.2% (inactive) | 107% | 2.14 | -1.93 | -0.0855 | -5.24% (inactive) | -0.457 (inactive) | -3.2e-05 (inactive) | 0.00488 (inactive) | inactive | -3.42% (inactive) and -23.2% (inactive) | 12.4% (inactive) | 46.1% (inactive) |
| O=C(NCCO)c1cccc2c1C(=O)c1ccccc1-2 | 511 | -13.6% (inactive) | 9.3% (inactive) | 91.4% | -95.8% (inactive) | 137% | -0.677 | 1.11 | 1.88 | 7.73% (inactive) | -0.517 (inactive) | -5.1e-05 (inactive) | 0.00471 (inactive) | inactive | 31.9% (inactive) | 4.9% (inactive) | -1.91% (inactive) |
| Cc1nnc2n(Cc3ccccc3)c(=O)c3c4c(sc3n12)COC(C(C)C)C4 (stereo not given) | 511 | 9.8% (inactive) | 29.9% (inactive) | 80.8% | -54.8% (inactive) | 118% | 0.665 | -0.394 | -1.52 | -1.12% (inactive) | -0.46 (inactive) | -0.000365 (inactive) | 0.00653 (inactive) | inactive | 146% (active) | 11.6% (inactive) | 3.4% (inactive) |
| COc1ccc(OC)c(C2=Nn3c(nnc3C3CCCCC3)SC2)c1 | 580 | -3.9% (inactive) | 18.9% (inactive) | 77.4% | -38.3% (inactive) | 118% | -0.0238 | 2.3 | -0.394 | 2.92% (inactive) | -0.431 (inactive) | -0.000148 (inactive) | 0.00512 (inactive) | inactive | 25.7% (inactive) | 5.58% (inactive) | 19.6% (inactive) |
| Cc1cccc(OCC(=O)N2CCC(N3CCCCCC3)CC2)c1 | 395 | -7.8% (inactive) | 17.2% (inactive) | 97.5% | -247% (inactive) | 128% | 1.59 | 1.35 | -0.179 | 5.57% (inactive) | -0.384 (inactive) | -4.7e-05 (inactive) | 0.00464 (inactive) | inactive | 17.1% (inactive) | -0.464% (inactive) | 3.84% (inactive) |
| CN(C)CCOC(=O)C(c1ccccc1)C1(O)CCCC1 (stereo not given) | 635 | -7.2% (inactive) | -8.5% (inactive) | 102% | -51% (inactive) | 110% | 0.315 | 0.351 | 1.54 | -6.41% (inactive) | -0.432 (inactive) | -7.3e-05 (inactive) | 0.00471 (inactive) | inactive | 13.5% (inactive) | 15.3% (inactive) | 45.7% (inactive) |
| O=C(CSc1nnc(-c2ccccc2)c(-c2ccccc2)n1)N1CCOCC1 | 611 | -6.9% (inactive) | 15.5% (inactive) | 96.7% | -44.9% (inactive) | 134% | -0.179 | -0.654 | 1.26 | -3.5% (inactive) | -0.397 (inactive) | -1.1e-05 (inactive) | 0.00498 (inactive) | inactive | 9.56% (inactive) | 14.8% (inactive) | 18% (inactive) |
| OC(CCN1CCCCC1)(c1ccccc1)c1ccccc1 | 674 | -1.6% (inactive) | -18% (inactive) | 108% | -75.5% (inactive) | 114% | 0.144 | -1.15 | -0.931 | -0.493% (inactive) | -0.458 (inactive) | -3.9e-05 (inactive) | 0.00533 (inactive) | inactive | -6.75% (inactive) | 16.1% (inactive) | 48% (inactive) |
